# From PubChem BioAssay (NCATS)
# Results filed as inconclusive are left out. A call without a number means that no potency is given here. The source made the active and inactive calls. Calls come from the whole dose curve; as a rule, active = well fitted inhibition curve with a large enough effect; inconclusive = small, poorly fitted or top-dose-only effect, or effect the other way; inactive = flat fitted curve, though single readings scatter.
# Test: qHTS for Inhibitors of Plasmodium falciparum (GB4) proliferation (AID 504315); note: nearly all actives have a fitted effect of over 50% in size
# Settings: P. falciparum GB4 in erythrocytes, SYBR Green DNA, 72 h; series mostly up to 6.7 µM
# How it was run: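 Parasite growth measured as SYBR Green DNA fluorescence (ex 485, em 535 nm) after overnight lysis following 72 h culture at 37 °C, 0.3% parasitemia, 2.5% hematocrit. Values normalized against DMSO and 0.29 uM artemisinin controls, with plate-stack correction.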
# Potency is the fitted concentration of half-maximal effect.
row,SMILES,Potency
1,C[C@@H]1C[C@](C)(C(=O)c2ccc3ccccc3c2)C=C1c1ccc2ccccc2c1,inactive
2,O=C(NS(=O)(=O)c1ccc(F)cc1)O[C@@H]1C(=O)c2cc(Br)ccc2O[C@H]1c1ccc2c(c1)OCO2,inactive
3,COC(=O)CCC(=O)OC1(C)C(=O)C2=CN(Cc3ccc(OC)cc3)C(c3ccc(OC)cc3)=CC2=C(Br)C1=O (stereo not given),inactive
4,COC(=O)[C@H]1[C@@H](C)N(Cc2ccccc2)C(=O)N[C@H]1c1ccccc1,inactive
5,CCCCc1nc2c(c3c1C[C@H](C)OC3)CN(S(=O)(=O)c1ccc(Cl)c3nonc13)CC2,inactive
6,COCCN1C(=O)N[C@@H](c2cccc(F)c2)C(C(=O)OC)=C1C,inactive
7,COC(=O)C1=C(C(=O)OC)[C@@H]2N(C)c3ccc(OC)cc3[C@@]23C[C@@H](C(=O)OC)N(S(=O)(=O)c2ccc(OC)cc2)C3=N1,inactive
8,C=CCN1c2ccccc2[C@]23C[C@@H](C(=O)OC)N(S(=O)(=O)c4cccs4)C2=NC(C(=O)OC)=C(C(=O)OC)[C@H]13,inactive
9,COC(=O)C1=C(C(=O)OC)[C@@H]2Nc3ccccc3[C@@]23C[C@@H](C(=O)OC)N(S(=O)(=O)c2cccs2)C3=N1,inactive
10,COC(=O)[C@@H](NC(=O)N1CCc2nc(-c3ccccc3)c3c(c2C1)CO[C@@H](C)C3)C(C)C,inactive
11,O=C(C=Cc1ccc2c(c1)OCO2)c1ccccc1,inactive
12,C=CCOC(=O)C(C(C)=O)[C@@H](NC(=O)OC)c1cccc(C(F)(F)F)c1 (stereo not given in full),inactive
13,CC=Cc1cc2ccccc2c2c(C(=O)OC)c(C(=O)OC)c(C(=O)OC)n12,inactive
14,CCN1C(=O)[C@@H]2[C@H]3[C@H](O)[C@H](O)CC(=NO[C@@H](C)c4cc(-c5c(C)cc(C)cc5C)no4)[C@@H]3CC[C@H]2C1=O,inactive
15,CCCC[C@]12Cc3cc(OC)c(OC)cc3[C@H](O1)C1=C(O2)C(=O)c2ccccc2C1=O,1.69 µM (active)
16,CC#CCN1c2ccccc2[C@]23C[C@@H](C(=O)OC)N(C(C)=O)C2=NC(C(=O)OC)=C(C(=O)OC)[C@H]13,inactive
17,COC(=O)C[C@H]1c2ccccc2[C@H]2C(=C[C@@H](C)[C@H]3C(=O)N(O)C(=O)[C@H]32)N1C(=O)OC,inactive
18,COC(=O)[C@@]1(C=C2c3ccc(F)cc3[C@@H](OC)[C@@H]2C)[C@@H]2CC=C[C@@H]21,inactive

row,SMILES,Potency
1,COC/C=C/C1=CC2=CC(=O)C(C)(OC(=O)c3cnc4ccccc4n3)C(=O)C2=CN1CCOC (stereo not given),inactive
2,CCCCc1nc2c(c3c1C[C@H](C)OC3)CN(S(=O)(=O)c1ccc3c(c1)OCCN3C)CC2,inactive
3,CCOC(=O)CN1C(=O)N[C@@H](CCc2ccccc2)C(C(=O)OC)=C1C,inactive
4,COC(=O)CCCC1=CC2=C(c3ccccc3)C(=O)C(C)(OC(=O)C3CCCC3)C(=O)C2=CN1C1CCCC1 (stereo not given),inactive
5,C=CCNC(=O)N1CCc2nc(COc3ccccc3)c3c(c2C1)CO[C@@H](C)C3,inactive
6,CC1(C)O[C@@H]2[C@@H](O1)C(c1ccccc1)(c1ccccc1)OP(=O)(O)OC2(c1ccccc1)c1ccccc1,inactive
7,CC(C)CON=C1C[C@@H](O)[C@@H](O)[C@@H]2[C@H]3C(=O)N(C4CCCCC4)C(=O)[C@@H]3CC[C@H]12,inactive
8,COC(=O)C1=C(C(=O)OC)[C@@H]2N(C)c3ccc(OC)cc3[C@@]23C[C@@H](C(=O)OC)N(C(C)=O)C3=N1,inactive
9,C=CCN1c2ccccc2[C@]23C[C@@H](C(=O)OC)N(S(=O)(=O)CCCC)C2=NC(C(=O)OC)=C(C(=O)OC)[C@H]13,inactive
10,CCCCC1=CC2=CC(=O)C(C)(OC(=O)CC)C(=O)C2=CN1Cc1ccccc1 (stereo not given),inactive
11,COC(=O)CCC(=O)OC1(C)C(=O)C=C2C=C(C3CC3)N(C3CC3)C=C2C1=O (stereo not given),inactive
12,COC(=O)CCC(=O)OC1(C)C(=O)C2=CN(CCCCO)C(c3ccc(OC)cc3)=CC2=C(Br)C1=O (stereo not given),inactive
13,COC(=O)N1CCc2cc(OC)c(OC)cc2C1Cc1ccc(OC)cc1 (stereo not given),inactive
14,C=C(C)C(=O)c1ccc2c(c1)OCO2,inactive
15,COC(=O)c1ccccc1S(=O)(=O)N1CCc2nc(COc3ccccc3)c3c(c2C1)CO[C@@H](C)C3,inactive
16,C=CCN1c2ccccc2[C@]23C[C@@H](C(=O)OC)N=C2NC(C(=O)OC)=C(C(=O)OC)[C@H]13,inactive
17,C[C@@H](c1ccccc1)N1C(=O)[C@@H]2[C@H]3[C@H](O)[C@H](O)CC(=NNC(=O)OCc4ccccc4)[C@@H]3CC[C@H]2C1=O,inactive
